Laboratory results from PubChem BioAssay (NCI).
“And” between values parts separate entries of the source, which are not always exact repeats. Identical values can stand only once. About 79,000 compounds went through this panel and 15% of them were active in at least one assay; those are over-represented in the sample as a whole. Some compounds were tested as several samples or in several runs, with calls that do not always agree. The source made the active and inactive calls. No stated cut-off is given here; in the data, active means growth inhibition above about 70%; inactive means the rest.

How the values were obtained:
[1] = NCI Yeast Anticancer Drug Screen. Data for the wt1 strain (AID 149);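 further: 0% = growth of vehicle-treated wt1 cultures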; details: S. cerevisiae wt1 strain (SPY 50644) growth inhibition, stronger effect = higher value
Procedure, shortened: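 The wt1 strain was treated with compounds, and growth was compared with vehicle-treated cultures to give inhibition.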

[2] = NCI Yeast Anticancer Drug Screen. Data for the rad50EPP+ strain (AID 151);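 further: 0% = growth of vehicle-treated control cultures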; details: S. cerevisiae rad50 mutant strain, stronger effect = higher value
Procedure, shortened: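 Measured: growth inhibition of rad50EPP+ yeast. Reference: vehicle-treated controls. Screen uses strains with defined genetic alterations in DNA damage repair or cell cycle control.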

[3] = NCI Yeast Anticancer Drug Screen. Data for the mgt1 strain (AID 153); details: S. cerevisiae mgt1 mutant growth inhibition, stronger effect = higher value
Procedure, shortened: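 Compounds were applied to mgt1 mutant yeast, and growth was then compared against vehicle-treated control cultures to give percent inhibition.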

[4] = NCI Yeast Anticancer Drug Screen. Data for the rad50 strain (AID 155);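 further: 0% = growth of vehicle-only cultures of the same strain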; details: S. cerevisiae rad50 strain growth inhibition, stronger effect = higher value
Procedure, shortened: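 Cells are treated with compound, grown, and their growth is then scored against vehicle-only cultures of the same repair-deficient yeast strain.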

[5] = NCI Yeast Anticancer Drug Screen. Data for the mec2-1 strain (AID 157); details: S. cerevisiae mec2-1 strain, stronger effect = higher value
Procedure, shortened: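 Compounds were applied to mec2-1 yeast cells. Their growth was then compared with that of vehicle-treated cultures to give growth inhibition.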

[6] = NCI Yeast Anticancer Drug Screen. Data for the rad14 strain (AID 159);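 further: 0% = growth of vehicle-treated control cultures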; details: S. cerevisiae rad14 strain growth inhibition, stronger effect = higher value
Procedure, shortened: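 Readout: yeast growth inhibition, referenced to vehicle-only cultures. Strain bears a defined alteration in DNA damage repair.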

[7] = NCI Yeast Anticancer Drug Screen. Data for the sgs1 mgt1 strain (AID 161);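 further: 0% = growth of cultures given vehicle only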; details: S. cerevisiae sgs1 mgt1 strain, stronger effect = higher value
Procedure, shortened: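 Yeast cells carrying a defined DNA-repair defect were exposed to test compounds. Growth inhibition was measured relative to vehicle-treated controls.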

[8] = NCI Yeast Anticancer Drug Screen. Data for the CLN2oe strain (AID 163);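 further: 0% = growth of vehicle-only control cultures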; details: S. cerevisiae CLN2oe strain, stronger effect = higher value
Procedure, shortened: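 Cells of an engineered yeast line with disturbed cell-cycle regulation are treated with compound. Inhibition of growth is then calculated relative to the vehicle-treated reference.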

[9] = NCI Yeast Anticancer Drug Screen. Data for the cln2 rad14 strain (AID 165);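 further: 0% = growth equal to vehicle treated cultures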; details: S. cerevisiae cln2 rad14 strain, stronger effect = higher value
Procedure, shortened: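 Strain: cln2 rad14 yeast, altered in cell cycle control and DNA damage repair. Read-out: growth inhibition vs vehicle.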

[10] = NCI Yeast Anticancer Drug Screen. Data for the bub3 strain (AID 167); details: S. cerevisiae bub3 mutant strain, stronger effect = higher value
Procedure, shortened: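 Part of a panel of yeast mutants defective in DNA damage repair or cell cycle regulation. Each strain is grown with compound, and inhibition is calculated relative to solvent-treated cultures.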

[11] = NCI Yeast Anticancer Drug Screen. Data for the wt2 strain (AID 169);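 further: 0% = growth of vehicle-treated yeast cultures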; details: S. cerevisiae wt2 strain growth inhibition, stronger effect = higher value
Procedure, shortened: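 Growth of compound-treated yeast is measured and expressed as inhibition relative to vehicle-only controls.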

[12] = NCI Yeast Anticancer Drug Screen. Data for the mlh1 strain (AID 171);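 further: 0% = growth of vehicle-treated control cultures of the same strain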; details: S. cerevisiae mlh1 strain growth inhibition, stronger effect = higher value
Procedure, shortened: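 Test agents were incubated with yeast bearing a defined DNA damage repair or cell cycle control alteration; values are growth inhibition normalised to vehicle-treated cultures.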

[13] = NCI Yeast Anticancer Drug Screen. Data for the sgs1 strain (AID 173);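 further: 0% = growth of vehicle-only control cultures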; details: S. cerevisiae sgs1 mutant, stronger effect = higher value
Procedure, shortened: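 Strain with an altered DNA repair or cell cycle pathway exposed to compound. Growth then measured. Value = inhibition versus vehicle control.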

[14] = NCI Yeast Anticancer Drug Screen. Data for the mlh1 rad18 strain (AID 175); details: S. cerevisiae mlh1 rad18 strain growth inhibition, stronger effect = higher value
Procedure, shortened: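 A repair-deficient yeast strain is exposed to test compound, and growth is scored relative to vehicle-treated controls.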

[15] = NCI Yeast Anticancer Drug Screen. Data for the rad18 strain (AID 177); details: S. cerevisiae rad18 mutant growth inhibition, stronger effect = higher value
Procedure, shortened: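 DNA-repair-defective yeast; compound treatment; growth inhibition scored against vehicle.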

[16] = at 5.0 µM (retest, dose inferred, filed as 0.5)
[17] = at 50.0 µM (retest, dose inferred, filed as 5.0)

Measured: growth inhibition

S=c1[nH]nc(Cc2ccccc2)c(=S)[nH]1
inactive: [1]; at 1.2 µM -47% | [1]; at 3.7 µM -14% | [1]; at 11.0 µM 30% | [2]; at 1.2 µM -22% | [2]; at 3.7 µM -10% | [2]; at 11.0 µM -11% | [2]; at 33.0 µM 16% | [2]; at 100.0 µM 48% | [3]; at 1.2 µM 23% | [3]; at 3.7 µM 47% | [4]; at 1.2 µM -17% | [4]; at 3.7 µM -6% | [4]; [16] 63% | [4]; at 11.0 µM 36% | [4]; [17] 55% | [5]; at 1.2 µM -8% | [5]; at 3.7 µM -6% | [5]; [16] 7% | [5]; at 11.0 µM 29% | [5]; at 50.0 µM 64.2% | [6]; at 1.2 µM -3% | [6]; at 3.7 µM 26% | [6]; at 11.0 µM 69% | [7]; [16] 41% | [8]; at 1.2 µM 26% | [8]; at 3.7 µM 25% | [8]; at 11.0 µM 35% | [9]; [16] 45% | [9]; [17] 67% | [9]; at 50.0 µM 39.4% | [10]; at 1.2 µM 16% | [10]; at 3.7 µM 21% | [10]; [16] 46% | [10]; at 11.0 µM 51% | [11]; at 1.2 µM -40% | [11]; at 3.7 µM -1% | [11]; at 11.0 µM 62% | [12]; at 1.2 µM 14% | [12]; at 3.7 µM 34% | [13]; at 1.2 µM 2% | [13]; at 3.7 µM 10% | [13]; at 11.0 µM 64% | [14]; [16] 53% | [14]; [17] 60% | [15]; at 1.2 µM 9% | [15]; at 3.7 µM 3% | [15]; at 11.0 µM 42%
active: [1]; at 33.0 µM 92% | [1]; at 100.0 µM 97% | [3]; at 11.0 µM 83% | [3]; at 33.0 µM 97% | [3]; at 100.0 µM 97% | [4]; at 33.0 µM 89% | [4]; at 50.0 µM 72.6% | [4]; at 100.0 µM 95% | [5]; at 33.0 µM 91% | [5]; [17] 75% | [5]; at 100.0 µM 96% | [6]; at 33.0 µM 94% | [6]; at 100.0 µM 97% | [7]; [17] 83% | [7]; at 50.0 µM 86.3% | [8]; at 33.0 µM 91% | [8]; at 100.0 µM 96% | [10]; at 33.0 µM 94% | [10]; [17] 79% | [10]; at 50.0 µM 71.2% | [10]; at 100.0 µM 97% | [11]; at 33.0 µM 94% | [11]; at 100.0 µM 95% | [12]; at 11.0 µM 77% | [12]; at 33.0 µM 96% | [12]; at 100.0 µM 96% | [13]; at 33.0 µM 95% | [13]; at 100.0 µM 97% | [14]; at 50.0 µM 75.2% | [15]; at 33.0 µM 94% | [15]; at 100.0 µM 97%

Cc1ccc(Cl)c2c(=O)c3ccccc3[nH]c12
inactive: [1]; at 1.2 µM -1% | [1]; at 3.7 µM -3% | [1]; at 11.0 µM -2% | [1]; at 33.0 µM 0% | [1]; at 100.0 µM 5% | [2]; at 1.2 µM 4% | [2]; at 3.7 µM 2% | [2]; at 11.0 µM 12% | [2]; at 33.0 µM 24% | [2]; at 100.0 µM 58% | [3]; at 1.2 µM -2% | [3]; at 3.7 µM -1% | [3]; at 11.0 µM 0% | [3]; at 33.0 µM 0% | [3]; at 100.0 µM 7% | [4]; at 1.2 µM -9% | [4]; at 3.7 µM -44% | [4]; [16] 5% | [4]; at 11.0 µM 14% | [4]; at 33.0 µM 3% | [4]; at 100.0 µM 51% | [5]; at 1.2 µM -1% | [5]; at 3.7 µM -3% | [5]; [16] 4% | [5]; at 11.0 µM -2% | [5]; at 33.0 µM 1% | [5]; [17] 32% | [5]; at 50.0 µM 40% | [5]; at 100.0 µM 11% | [6]; at 1.2 µM 0% | [6]; at 3.7 µM 3% | [6]; at 11.0 µM 4% | [6]; at 33.0 µM 5% | [6]; at 100.0 µM 19% | [7]; [16] 0% | [7]; [17] 34% | [7]; at 50.0 µM 41.3% | [8]; at 1.2 µM -4% | [8]; at 3.7 µM -5% | [8]; at 11.0 µM -4% | [8]; at 33.0 µM -2% | [8]; at 100.0 µM -12% | [9]; [16] -8% | [9]; [17] 9% | [9]; at 50.0 µM 11.2% | [10]; at 1.2 µM -3% | [10]; at 3.7 µM -2% | [10]; [16] -5% | [10]; at 11.0 µM -7% | [10]; at 33.0 µM -1% | [10]; [17] 14% | [10]; at 50.0 µM 27.6% | [10]; at 100.0 µM 4% | [11]; at 1.2 µM 0% | [11]; at 3.7 µM 8% | [11]; at 11.0 µM 1% | [11]; at 33.0 µM 4% | [11]; at 100.0 µM 10% | [12]; at 1.2 µM 0% | [12]; at 3.7 µM -1% | [12]; at 11.0 µM 0% | [12]; at 33.0 µM 0% | [12]; at 100.0 µM 12% | [13]; at 1.2 µM -2% | [13]; at 3.7 µM 2% | [13]; at 11.0 µM -1% | [13]; at 33.0 µM 4% | [13]; at 100.0 µM 23% | [14]; [16] 2% | [14]; [17] 59% | [15]; at 1.2 µM 1% | [15]; at 3.7 µM 2% | [15]; at 11.0 µM 2% | [15]; at 33.0 µM 7% | [15]; at 100.0 µM 54%
active: [4]; [17] 71% | [4]; at 50.0 µM 84.1% | [14]; at 50.0 µM 71%

Cc1cnc(/C=N\NC(N)=S)c2cccc(N)c12
active: [1]; at 100.0 µM 90% | [3]; at 100.0 µM 84% | [4]; [17] 80% and 71% | [4]; at 100.0 µM 83% | [5]; at 33.0 µM 82% | [5]; [17] 87% and 86%
74% (active) and 60% (inactive): [5]; at 50.0 µM
inactive: [1]; at 1.2 µM -63% | [1]; at 3.7 µM -49% | [1]; at 11.0 µM -36% | [1]; at 33.0 µM 58% | [2]; at 1.2 µM -68% | [2]; at 3.7 µM -57% | [2]; at 11.0 µM -45% | [2]; at 33.0 µM -38% | [2]; at 100.0 µM -4% | [3]; at 1.2 µM -78% | [3]; at 3.7 µM -69% | [3]; at 11.0 µM -12% | [3]; at 33.0 µM 43% | [4]; at 1.2 µM -81% | [4]; at 3.7 µM -43% | [4]; [16] 13% and 15% | [4]; at 11.0 µM -69% | [4]; at 33.0 µM 28% | [4]; at 50.0 µM 62.3% and 60% | [5]; at 1.2 µM -19% | [5]; at 3.7 µM -48% | [5]; [16] 7% and 21% | [5]; at 11.0 µM 13%
